Experimental data from PubChem BioAssay (NCATS).
Several values for one entry are separate records, joined by “and”; a condition that tells them apart may be missing. Equal values may be shown once. Values without a mark were called inactive. Records with an inconclusive call do not appear. Activity calls are given as the source filed them. Unless noted, calls come from the whole dose curve; as a rule, active = well fitted curve in either direction with a large enough effect (not every such curve was filed as active); inconclusive = small, poorly fitted or top-dose-only effect, or another doubt; inactive = flat fitted curve, though single readings scatter.

What was measured:
[1] = AP1 Signaling Pathway (AID 357); details: ME-180 AP-1-bla reporter, EGF-induced, beta-lactamase ratio, 5 h; at 17.2 µM (top of the series) unless noted;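 note: ME-180 reporter cells stimulated with EGF at its EC50 level; % is set by controls: 0 for no effect and ±100 for the full control effect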
In short: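 Cells are seeded overnight, exposed to compound titrations and an EC50 level of EGF for 5 hours at 37 °C, then loaded with CCF4 dye for 2.5 hours. Beta-lactamase activity under the AP-1 element is read as a blue/green ratio.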

[2] = target: Cytochrome P450 1A2 (Homo sapiens) (UniProt P05177); assay: p450-cyp1a2 (AID 410; calls by dose curve; note: potency is the fitted concentration of half-maximal effect;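 for activity change, negative = inhibition: -100% = full effect of reference inhibitor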); details: recombinant CYP1A2, luciferin-ME demethylation, luminescence; series mostly up to 25.6 µM
In short: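 20nM CYP1A2, 100uM Luciferin-ME (=Km), 100mM KPO4; cpd 10 min RT; +NADPH regen, 60 min RT; stop/detect 20 min; luminescence. Normalized to furafylline 57 uM = full inhibition.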

[3] = Cell Viability - BJ (AID 421; calls by dose curve;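 note: potency is the fitted concentration of half-maximal effect; cells exposed to compound for 40 hours at 37 °C before readout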); details: BJ fibroblast viability, qHTS
In short: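 Cytotoxicity as drop in intracellular ATP (CellTiter-Glo, 20 min RT) after 40 hr compound exposure of BJ fibroblasts at 37 °C. Titrations scaled between DMSO and 100 uM tamoxifen, Hill-fitted for AC50.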

[4] = Cell Viability - Jurkat (AID 426;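 active = dose-dependent loss of cell ATP signal giving a full or clear fitted curve, ranked by lower potency value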;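 note: potency is the fitted concentration of half-maximal effect; cells exposed to compound for 40 hours at 37 °C before ATP read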); details: qHTS
In short: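 Luminescent ATP read-out (CellTiter-Glo, 20 min at room temperature) after 40 hr compound exposure at 37 °C of Jurkat E6-1 cells, 5000/well. Decreased ATP taken as cytotoxicity; AC50 from standard Hill equation.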

[5] = Cell Viability - Hek293 (AID 427;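 active = compounds whose dose-response curve shows a full or clear partial loss of cell viability, called from curve shape rather than a numeric limit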;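 note: potency is the fitted concentration of half-maximal effect; cells exposed to compound for 40 hours at 37 °C before reading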); details: qHTS
In short: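 Luminescent ATP content (CellTiter-Glo, 20 min at room temperature) was measured after a 40 hr, 37 °C compound exposure of HEK293 cells. AC50 values came from Hill-equation fits of qHTS concentration-response data normalized to DMSO and 100 uM tamoxifen.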

[6] = Cell Viability - HepG2 (AID 433; calls by dose curve;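 note: potency is the fitted concentration of half-maximal effect; cells exposed to compound for 40 hours; potency for ATP loss meaning cytotoxicity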); details: qHTS
In short: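 HepG2 hepatocellular carcinoma cells (1500/well) were treated with compounds for 40 h at 37 °C in complete medium; intracellular ATP was read by CellTiter-Glo luminescence. Data were normalized to DMSO and 100 uM tamoxifen, and AC50 came from Hill fits.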

[7] = Cell Viability - MRC5 (AID 434; calls by dose curve;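 note: potency is the fitted concentration of half-maximal effect; cells exposed to compound for 40 hours at 37 °C; potency reflects cytotoxicity seen as loss of intracellular ATP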); details: MRC5 lung fibroblast viability, qHTS
In short: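 ATP luminescence read-out (CellTiter-Glo, 20 min RT) after 40 hr, 37 °C compound exposure of 1500 MRC5 cells/well. Data normalized to DMSO (basal) and 100 uM tamoxifen (100% inhibition); AC50 from standard Hill equation.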

[8] = NFAT Signaling Pathway (AID 444); details: Jurkat NFAT-bla M1, carbachol, beta-lactamase ratio, 5 h; at 17.2 µM (top of the series) unless noted;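 note: carbachol stimulus at about its EC50 of 1 µM final; % is set by controls: 0 for no effect and ±100 for the full control effect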
In short: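 Jurkat cells with NFAT-driven β-lactamase reporter and co-expressed M1 receptor, stimulated with carbachol (final 1 uM, ~EC50), compound titration, 5 h at 37 °C. CCF4 loaded 1 h at RT; 460/530 nm ratio gave %activity and AC50.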

[9] = Stat Signaling Pathway (AID 446); details: ME-180 (cervical carcinoma) SIE beta-lactamase reporter, IL-6 stimulated, 5 h; at 17.2 µM (top of the series) unless noted;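 note: ME-180 cervical cancer cells given 40 pM IL-6 alongside compound; SIE-controlled beta-lactamase reporter measured as 460/530 nm FRET emission ratio; % is set by controls: 0 for no effect and ±100 for the full control effect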
In short: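 FRET read-out (405 nm excitation, 460/530 nm emission) of a beta-lactamase reporter under a STAT-inducible element in ME-180 cervical carcinoma cells. Cells with compound receive 40 pM IL-6 for 5 h. Values are normalised to AC90 stimulation and AC90 JAK-inhibitor controls.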

[10] = target: Glucocorticoid receptor (Homo sapiens) (UniProt P04150); assay: GR-GFP Redistribution (AID 450;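 active = compounds whose dose series gives a full or clear partial fitted curve of increased nuclear translocation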; note: potency is the fitted concentration of half-maximal effect); details: U2OS GR-GFP nuclear translocation, laser cytometry, 2 h
Glucocorticoid receptor (Homo sapiens), sequence (P04150 whole entry, looked up): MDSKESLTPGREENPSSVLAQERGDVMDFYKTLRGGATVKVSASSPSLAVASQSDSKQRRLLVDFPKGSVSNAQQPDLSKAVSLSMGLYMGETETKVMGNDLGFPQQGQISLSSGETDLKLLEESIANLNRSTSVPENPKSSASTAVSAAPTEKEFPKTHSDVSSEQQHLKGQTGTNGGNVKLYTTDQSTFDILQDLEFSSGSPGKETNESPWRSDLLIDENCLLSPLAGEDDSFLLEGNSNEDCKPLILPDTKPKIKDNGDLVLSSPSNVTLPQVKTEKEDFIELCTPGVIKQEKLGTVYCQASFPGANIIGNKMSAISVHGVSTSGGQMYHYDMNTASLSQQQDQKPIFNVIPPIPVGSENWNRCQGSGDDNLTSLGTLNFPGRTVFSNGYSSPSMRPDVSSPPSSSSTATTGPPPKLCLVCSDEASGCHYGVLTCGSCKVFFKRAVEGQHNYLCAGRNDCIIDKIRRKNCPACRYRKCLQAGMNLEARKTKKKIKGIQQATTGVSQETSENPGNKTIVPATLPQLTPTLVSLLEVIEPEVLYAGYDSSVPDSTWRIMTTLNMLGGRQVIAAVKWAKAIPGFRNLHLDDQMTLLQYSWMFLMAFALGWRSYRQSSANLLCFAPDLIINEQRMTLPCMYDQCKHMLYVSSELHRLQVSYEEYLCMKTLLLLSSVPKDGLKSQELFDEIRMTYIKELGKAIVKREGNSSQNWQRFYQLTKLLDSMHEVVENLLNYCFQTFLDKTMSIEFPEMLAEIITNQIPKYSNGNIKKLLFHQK

Cytochrome P450 1A2 (Homo sapiens), sequence (P05177 whole entry, looked up): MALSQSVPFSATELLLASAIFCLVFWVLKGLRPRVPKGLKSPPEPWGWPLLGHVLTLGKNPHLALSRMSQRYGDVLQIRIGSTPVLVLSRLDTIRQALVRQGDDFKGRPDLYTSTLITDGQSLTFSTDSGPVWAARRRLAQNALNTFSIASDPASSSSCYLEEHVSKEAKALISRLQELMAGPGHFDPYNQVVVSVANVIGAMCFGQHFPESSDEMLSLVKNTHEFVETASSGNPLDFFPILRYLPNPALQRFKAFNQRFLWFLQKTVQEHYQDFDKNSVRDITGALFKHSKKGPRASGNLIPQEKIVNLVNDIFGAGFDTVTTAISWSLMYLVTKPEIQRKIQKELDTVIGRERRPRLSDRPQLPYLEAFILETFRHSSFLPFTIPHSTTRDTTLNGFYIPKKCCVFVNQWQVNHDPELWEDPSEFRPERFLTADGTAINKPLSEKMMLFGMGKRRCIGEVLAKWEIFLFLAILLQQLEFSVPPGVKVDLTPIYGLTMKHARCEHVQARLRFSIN

SMILES	activity change, negative = inhibition [1]	Potency [2]	Potency [3]	Potency [4]	Potency [5]	Potency [6]	Potency [7]	activity change, negative = inhibition [8]	activity, negative = inhibition [9]	Potency [10]
CC1=NN(c2ccccc2)C(=O)C1	-7.19%	12.6 µM (active)	> 92 µM	> 92 µM	> 92 µM	> 92 µM	> 92 µM	9.94%	-2.54%	> 46 µM and > 20.6 µM
Cc1noc(NS(=O)(=O)c2ccc(N)cc2)c1C	3.21% and 4.22%	inactive	> 92 µM	> 92 µM	> 92 µM	> 92 µM	> 92 µM	-7.16% and 11.7%	7.81% and 5.09%	–
Cc1cc(NS(=O)(=O)c2ccc(N)cc2)no1	3.59% and 0.387%	–	> 92 µM	> 92 µM	> 92 µM	> 92 µM	> 92 µM	1.34% and -21.2%	2% and 5.36%	> 20.6 µM
OCc1ccc(-c2nn(Cc3ccccc3)c3ccccc23)o1	-16.4% [at 38 µM]	1.58 µM (active)	–	–	–	–	–	4.66% [at 38 µM]	-17.6% [at 38 µM]	> 46 µM
CCn1cc(C(=O)O)c(=O)c2cc(F)c(N3CCNCC3)nc21	-5.75% and 5.53%	inactive	–	–	–	–	–	-11.9% and 9.94%	4.75% and 1.14%	–
COc1cnc(NS(=O)(=O)c2ccc(N)cc2)nc1	-7.19%	inactive	–	–	–	–	–	-4.83%	-4.71%	> 20.6 µM
NC(=O)c1cccc(N)c1	11.6% [at 38 µM]	15.8 µM (active)	–	–	–	–	–	1.89% [at 38 µM]	1.75% [at 38 µM]	> 46 µM
Cc1cccc(N(C)C(=S)Oc2ccc3ccccc3c2)c1	-6.52% and 9.03%	2.51 µM (active)	–	–	–	–	–	–	4.85% and -13.1%	> 20.6 µM
NC(N)=NC(N)=NCCc1ccccc1	5.09% and 3.64%	–	–	> 92 µM	> 92 µM	–	> 92 µM	-2.75% and 12.2%	9.3% and 14.4%	> 20.6 µM
COC(=O)Nc1nc2ccc(C(=O)c3ccccc3)cc2[nH]1	17.1% and -8.17%	3.98 µM (active)	–	–	–	–	–	–	-12.3% and -12%	> 20.6 µM
COC(=O)Nc1nc2ccc(Sc3ccccc3)cc2[nH]1	1.3% and 6.61%	0.794 µM (active)	–	–	–	–	–	-6.14%	1.46% and -3.37%	> 20.6 µM
CC[C@H](C)C(=O)O[C@H]1C[C@@H](C)C=C2C=C[C@H](C)[C@H](CC[C@@H]3C[C@@H](O)CC(=O)O3)[C@H]21	-19.5%	–	> 92 µM	–	> 92 µM	–	> 92 µM	–	-3.85%	> 20.6 µM
CCCCOc1ccc(CC(=O)NO)cc1	-22.1% and -10.8%	1.58 µM (active)	–	–	–	–	–	-5.9% and 15%	-9.96% and -7.15%	> 20.6 µM
CNNCc1ccc(C(=O)NC(C)C)cc1	-1.4%	1.58 µM (active)	–	–	–	–	–	-25.9%	–	> 20.6 µM
COc1ncnc(NS(=O)(=O)c2ccc(N)cc2)c1OC	-3.45%	inactive	–	–	–	–	–	-25.1%	-3.42%	–
NNC(=O)c1ccncc1	11.8% and 7.05%	6.31 µM (active)	> 92 µM	> 92 µM	> 92 µM	> 92 µM	> 92 µM	-9.4% and 6.65%	3.44% and 12.3%	> 20.6 µM
